# Screening data: PubChem, several laboratories
# Rows were chosen to be rich in hits. Some 2.8% of all compounds tested hit in one or more screens of this group.
# LGR2 inh: inhibitors of bursicon-induced Drosophila LGR2 receptor cAMP signaling | HEK293 LGR2, CRE-luciferase, bursicon-stimulated, 4 h | inhibition, % at 9.99 µM | 380,000 compounds, 0.35% hits;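 active = drop in luminescence signal, shown as inhibition above about 50% in the replicate tests, limit read from the data, passing the limit was not always enough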;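 also: agonist challenge used bursicon conditioned medium at about half maximal strength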
# TROY NFkB inh: inhibitors of TROY-dependent NF-kB signaling; Q293 LMP1-TROYcd NF-kB luciferase reporter, 4 h; 360,000 compounds, 0.98% hits; inhibition, % at 10 µM;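 active = compounds whose plate-normalised and pattern-corrected inhibition of the luciferase reporter signal at the single screening dose is 50% or more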
# PAX8 reporter: lowers PAX8-driven luciferase in RMG-I cells; RMG-I TPO-luciferase reporter, SteadyGlo, 24 h; 360,000 compounds, 1.2% hits; inhibition, % at 12.6 µM; AID 652154;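 active = mean replicate inhibition at least 60% with every replicate also reaching 60%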;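 also: luciferase light reporting Pax8 driven TPO promoter activity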
# TWEAK-Fn14 inh: TWEAK-Fn14 signaling inhibition; AID 1159606; inhibition, % at 10 µM; 360,000 compounds, 2% hits; TWEAK-stimulated Fn14 reporter cells, luciferase luminescence, 8 h; in the data active = inhibition above about 50%
# EWS-Fli inh: inhibitors of EWS/Fli oncoprotein transcriptional activity | 350,000 compounds, 0.67% hits | AID 651661 | A673 NR0B1-luciferase reporter, viability-normalised | inhibition, % at 12.6 µM;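 active = mean inhibition of at least 50% after viability correction, with every replicate also passing that limit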;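 also: firefly luciferase signal divided by Alamar Blue viability fluorescence both relative to DMSO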
# A number is an active result; i = inactive; ? = inconclusive; nt = not tested or not shown; ! = repeats disagree.
SMILES,LGR2 inh,TROY NFkB inh,PAX8 reporter,TWEAK-Fn14 inh,EWS-Fli inh
C[C@@H]1CCCCO[C@H](CN(C)S(=O)(=O)c2ccc(F)cc2)[C@@H](C)CN([C@@H](C)CO)C(=O)c2cc(NS(=O)(=O)c3ccc(Cl)cc3)ccc2O1,i,nt,?,nt,i
C[C@@H](NC(=O)C[C@@H]1C[C@H]2c3cc(NS(=O)(=O)c4ccc(F)cc4)ccc3O[C@H]2[C@@H](CO)O1)c1ccccc1,i,nt,i,nt,i
COc1ccccc1S(=O)(=O)N[C@H]1CC[C@@H](CC(=O)N2CCN(C)CC2)O[C@H]1CO,i,nt,i,nt,i
COc1ccccc1NS(=O)(=O)c1cccc(NC(=O)Nc2ccc(Cl)cc2)c1,i,59,i,84,i
CCc1nccn1C(=O)c1cnn2c(C(F)F)cc(-c3ccc(C)cc3)nc12,i,i,i,54.4,i
C[C@@H]1CN([C@@H](C)CO)C(=O)c2cccc(NS(=O)(=O)c3cn(C)cn3)c2O[C@@H]1CN(C)S(=O)(=O)c1ccc(F)cc1,i,nt,nt,nt,i
O=C(C=Cc1cccs1)c1cccs1,i,i,i,i,i
O=C(/C=C\c1cccs1)c1c(O)ccc2ccc(=O)oc12,i,i,i,50.9,nt
CCS(=O)(=O)Nc1ccc2c(c1)C(=O)N(C)[C@@H]1CC[C@H](CC(=O)NCc3ccccc3F)O[C@@H]1CO2,i,nt,i,nt,i
CC(C)c1ccc(/C=C(\c2nc3ccccc3[nH]2)S(=O)(=O)c2ccccc2)cc1,59,i,87,94,nt
O=C(/C=C/c1cccs1)Nc1scc(-c2ccccc2)c1C(=O)O,nt,i,i,60,i
Cc1cccc(-n2ncc3c(N4CCCC4)ncnc32)c1,i,i,nt,57.2,nt
CO[C@H]1CN(C)C(=O)c2cc(NS(=O)(=O)c3ccc(C)cc3)ccc2OC[C@H](C)N(C)C[C@@H]1C,i,nt,nt,nt,i
O=C(CSc1nc2ncc(Br)cc2[nH]1)c1cccc([N+](=O)[O-])c1,i,i,i,i,67
CCc1cc2c(nc1CC)CCCN2S(=O)(=O)c1ccc(OC)cc1,i,nt,i,nt,72
Cc1ccc(S(=O)(=O)CCC(=O)Nc2nc(-c3ccccn3)cs2)cc1,i,i,80.3,i,i
CCc1sc(C(=O)Nc2ccc(OC)c(S(=O)(=O)N3CCOCC3)c2)cc1C,i,i,i,i,i
N#C[C@H]1[C@@H](c2ccc(C#CC3CCCCC3)cc2)[C@@H](CO)N1C(=O)Cc1ccccn1,nt,nt,61.4,nt,i
C[C@H](CO)N1C[C@H](C)[C@@H](CN(C)Cc2ccc(-c3ccccc3)cc2)Oc2ccc(NS(=O)(=O)c3ccc(F)cc3)cc2CC1=O,i,nt,75.6,nt,i
CS(=O)(=O)N1[C@H](CO)[C@@H](c2ccccc2)C12CN(C(=O)C1CC1)C2,i,nt,i,nt,i
C[C@@H]1CCCCO[C@H](CN(C)C(=O)Nc2ccc(F)cc2)[C@@H](C)CN([C@@H](C)CO)C(=O)c2cc(NC(=O)Nc3ccc(C(F)(F)F)cc3)ccc2O1,i,nt,95,nt,i
COC/C=C/C1=CC2=CC(=O)C(C)(OC(=O)c3cnc4ccccc4n3)C(=O)C2=CN1CC(C)C (configuration not stated),nt,i,nt,i,nt
C[C@H]1CCCCO[C@@H](CN(C)S(=O)(=O)c2ccc(F)cc2)[C@@H](C)CN([C@@H](C)CO)C(=O)c2cc(NS(=O)(=O)c3ccc(Cl)cc3)ccc2O1,i,nt,69,nt,i
CCC(=O)N1CC[C@@H]2[C@@H](CO)Nc3ccc(-c4cccc(C#N)c4)cc3[C@@H]21,i,nt,i,nt,i
COc1cccc(S(=O)(=O)N(C)C[C@@H]2Oc3ncc(C#Cc4ccc(C(F)(F)F)cc4)cc3C(=O)N([C@H](C)CO)C[C@@H]2C)c1,i,nt,nt,nt,i
SMILES,LGR2 inh,TROY NFkB inh,PAX8 reporter,TWEAK-Fn14 inh,EWS-Fli inh
CCOc1ccc2nc(SCC(=O)N3c4ccccc4Sc4ccccc43)c(C#N)cc2c1,nt,i,i,i,i
COc1cc2c(cc1NC(=O)C(Cl)Cl)-c1ccc(NC(=O)C(Cl)Cl)cc1C2,i,i,79,81,i
c1cncc(-c2nc(-c3ccc4c(c3)OCCO4)cs2)c1,i,i,i,52,i
CCSc1cc(N2CCCC2)nc(-c2ccc(Cl)cc2)n1,i,i,i,i,i
Cc1cccc(C)c1NC(=O)CN(C)C(=O)c1cccc(S(=O)(=O)N2CCN(c3ccccc3)CC2)c1,i,i,nt,i,i
COc1ccccc1C#Cc1ccc([C@H]2[C@@H](CO)N(C(=O)C3CCCCC3)[C@H]2C#N)cc1,i,nt,90.3,nt,i
O=C(C[n+]1cc(-c2ccccc2)n2c1CCCCC2)c1ccc(Cl)cc1,i,i,i,i,i
CNc1ccc(Br)cc(C(=O)/C=C/c2ccc(Cl)cc2Cl)c1=O,i,i,66,i,i
CC1CCN(c2ccc(-c3cccc(NC(=O)C(F)(F)F)c3)nn2)CC1,96.9,83.0,94.1,100.9,nt
O=C(C1CC1)N1C[C@@H]2N[C@H](C1)C2c1ccc(-c2ccccc2F)cc1 (some centres not stated),88!,nt,87!,nt,i
O=C(N[C@H]1CC[C@H](CCNC(=O)C2CCCCC2)O[C@H]1CO)c1ccncc1,i,nt,i,nt,i
Nc1nc(=S)c2ncn(C3CCCCC3)c2[nH]1,i,64,i,i,i
Clc1ccc(-c2c[n+](Cc3ccc(Cl)cc3Cl)c3n2CCCCC3)cc1,i,i,i,i,i
C[C@@H]1CN([C@H](C)CO)C(=O)c2cc(NC(=O)Nc3ccc(C(F)(F)F)cc3)ccc2O[C@@H](C)CCCCO[C@@H]1CN(C)C(=O)NC1CCCCC1,i,nt,85.9,nt,i
CC(C)C#Cc1ccc2c(c1)O[C@@H](CN(C)C(=O)C1CCCCC1)[C@H](C)CN([C@H](C)CO)S2(=O)=O,i,nt,nt,nt,i
C[C@@H]1CN([C@H](C)CO)C(=O)c2cc(NC(=O)Nc3ccc(C(F)(F)F)cc3)ccc2O[C@@H](C)CCCCO[C@H]1CN(C)C(=O)Nc1ccc(F)cc1,i,nt,84,nt,i
Cc1noc(C)c1S(=O)(=O)Nc1ccc2c(c1)C(=O)N([C@@H](C)CO)C[C@@H](C)[C@@H](CN(C)CC1CCCCC1)OCCCC[C@H](C)O2,i,nt,i,nt,i
COc1ccc2nc(C)cc(N/N=C/c3ccccc3)c2c1,nt,i,nt,i,nt
N#Cc1c(NC(=O)CSc2ncn[nH]2)sc2c1CCCCC2,i,i,nt,75,nt
COc1ccc2c(c1)C(NC(=O)C(F)(F)F)CC2=O (configuration not stated),nt,i,i,i,nt
COc1cc(/C=C2/CCC/C(=C\c3cc(O)c(OC)c(Cl)c3)C2=O)cc(Cl)c1O,nt,57.8,80.9,i,nt
O=C(COc1ccc(Cl)cc1)Nc1nc(-c2ccc(S(=O)(=O)N3CCOCC3)cc2)cs1,nt,i,i,71.4,nt
COc1cc(C2NC(=O)c3ccccc3O2)cc(OC)c1OC (configuration not stated),nt,i,i,i,nt
Oc1c(Cl)cc(CN2CCOCC2)c2cccnc12,i,i,103,i,i
Cc1ccc(S(=O)(=O)N(C)C[C@H]2OCCCC[C@H](C)Oc3ccc(NS(=O)(=O)c4cccs4)cc3C(=O)N([C@H](C)CO)C[C@@H]2C)cc1,i,nt,72,nt,i
SMILES,LGR2 inh,TROY NFkB inh,PAX8 reporter,TWEAK-Fn14 inh,EWS-Fli inh
COCC(=O)N1[C@@H](C#N)[C@H](c2ccccc2-c2ccccc2F)[C@@H]1CO,i,nt,nt,nt,i
C[C@@H]1CN([C@H](C)CO)C(=O)Cc2cc(NC(=O)Nc3ccc4c(c3)OCO4)ccc2O[C@@H]1CN(C)Cc1ccc(C(=O)O)cc1,i,nt,i,nt,i
CCOC(=O)c1sc(NC(=O)CSc2n[nH]c(-c3ccc(Cl)cc3Cl)n2)c(C#N)c1C,nt,63.4,nt,i,nt
O=C(Nc1cccc(C(F)(F)F)c1)c1cccc2c(-c3cccnc3)coc12,nt,i,nt,i,nt
Cc1noc(C)c1NC(=O)Nc1ccc2c(c1)C(=O)N([C@@H](C)CO)C[C@@H](C)[C@H](CN(C)S(=O)(=O)c1cccs1)O2,i,nt,nt,nt,i
CC(C)(C)c1ccc(S(=O)(=O)NCc2ccc(C(=O)NCc3ccccn3)cc2)cc1,i,i,i,i,i
Cc1ccccc1NC(=O)C(Cl)=C(Cl)Cl,i,i,94,i,i
